Experimental findings from PubChem BioAssay AID720648 (The Scripps Research Institute Molecular Screening Center, 2013) are described below.

The whole screen tested about 370,000 compounds, of which about 3,100 (0.84%) were called active.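 The calls were made as follows: active = inhibition above the mean of compounds lying between control limits plus 3 SD, set per campaign (cut at about 8.5% in these data); inactive = the rest.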 Shown is part of a subset that was picked to be rich in actives.

For the assay, the target named is Disintegrin and metalloproteinase domain-containing protein 17 (Homo sapiens) (UniProt P78536). Nature of the assay: inhibition of ADAM17 peptide cleavage – biochemical, QFRET, primary screen (AID 720648).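 Also: 0% = DMSO-only wells as the low control.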 The conditions noted are these: recombinant ADAM17, EDANS/DABCYL FRET peptide cleavage; at 6.95 µM; stronger effect = higher value.
Chain of Disintegrin and metalloproteinase domain-containing protein 17 (Homo sapiens) (P78536 215-824 limits assumed): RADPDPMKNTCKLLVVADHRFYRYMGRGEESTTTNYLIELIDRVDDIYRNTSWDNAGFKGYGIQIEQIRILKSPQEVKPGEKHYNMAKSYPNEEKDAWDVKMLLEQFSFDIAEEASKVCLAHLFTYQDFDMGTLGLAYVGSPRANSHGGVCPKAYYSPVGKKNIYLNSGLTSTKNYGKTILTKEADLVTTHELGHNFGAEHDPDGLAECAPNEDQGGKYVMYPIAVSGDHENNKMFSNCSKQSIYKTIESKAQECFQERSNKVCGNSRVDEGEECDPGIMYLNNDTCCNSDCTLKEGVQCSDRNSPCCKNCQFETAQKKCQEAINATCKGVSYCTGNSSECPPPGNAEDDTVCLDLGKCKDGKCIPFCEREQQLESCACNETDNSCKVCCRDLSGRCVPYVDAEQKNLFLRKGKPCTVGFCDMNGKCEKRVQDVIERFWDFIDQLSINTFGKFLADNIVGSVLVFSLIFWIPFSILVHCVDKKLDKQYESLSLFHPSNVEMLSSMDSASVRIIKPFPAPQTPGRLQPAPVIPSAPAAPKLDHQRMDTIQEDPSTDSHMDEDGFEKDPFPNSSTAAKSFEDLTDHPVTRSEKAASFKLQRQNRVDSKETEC
Turning to `Cc1ccc(C(C)C)c(OCC(=O)N2CCN(CC(=O)N3CCOCC3)CC2)c1`, the inhibition (usually the relative decrease from the control value, in per cent) is 1.57% (inactive).
Next, `O=C1C2(Cl)C3(Cl)C4(Cl)C(Cl)(Cl)C5(Cl)C3(Cl)C1(Cl)C5(Cl)C24Cl` (stereo not given): 11.4% (active).
Under `COC(=O)C1=C(c2ccc(F)cc2OCc2ccccc2)C[C@@H]2CC[C@H]1N2C(=O)NCc1ccc(Cl)cc1` stands 3.55% (inactive); under `CCN1CCN(c2ccc([N+](=O)[O-])cc2C#N)CC1`, -2.11% (inactive).
With `CCOP(=O)(OCC)C(NC(=O)NC)C(N)=O` (stereo not given), the inhibition was -4.24% (inactive).
Next, `COC(=O)C1=C(c2ccc(-c3ccccc3)c(F)c2)C[C@@H]2CC[C@H]1N2C(=O)NCc1ccc(F)cc1`: 16.6% (active); `CN(C)C(=O)Oc1ccc2c(c1)O/C(=C\c1ccccc1)C2=O`: -16.6% (inactive); `CC(=O)NCC1=C(c2ccc3ccccc3c2)C[C@@H]2CC[C@H]1N2Cc1ccco1`: 1.8% (inactive).
As for `O=C1NC(=O)C(C/C=C/c2ccccc2)C(=O)N1`, the inhibition is -2.76% (inactive).
Under `Cc1nc2ccccc2c(=O)n1-c1ccc(Cl)cc1Cl` stands 0.07% (inactive); under `CO[C@H]([C@H](C)/C=C/N(C)C=O)[C@@H](C)C(=O)CC[C@H](C)[C@H](O)[C@H](C)[C@H]1OC(=O)/C=C/C(C)=C/[C@H](O)[C@H](OC)C[C@@H]2C=CC[C@@H](C[C@H](OC)[C@@]3(CO3)[C@@H](OC)C[C@@H](OC)[C@@H]1C)O2`, -1.19% (inactive).
Next, `CNC(=O)Nc1ccc(C(O)(C(=O)OC)C(F)(F)F)cc1` (stereo not given): -0.16% (inactive).
Next, `CCOC(=O)CC(SP1(=S)OCC2(CCCCO2)C(C2CCCCO2)O1)C(=O)OCC` (stereo not given): 12.4% (active); `Cn1cc(C(=O)OCC(=O)N2CCCC2)c2ccccc21`: 1.16% (inactive).
`COC(=O)C1=C(c2cccc(OCc3ccccc3)c2)C[C@@H]2CC[C@H]1N2C(=O)NCc1ccc(Br)cc1`: the inhibition was 7.72% (inactive).
